Values without a mark were called inactive. Inconclusive results are not listed. The source made the active and inactive calls. Calls follow the shape of the dose curve; as a rule, active = well fitted curve in the direction sought with a large enough effect in the repeat runs; inconclusive = weak or mixed curves; inactive = no such curve, though single readings can be large; an effect the other way counts as inactive or inconclusive.

Consider 23 compounds from PubChem BioAssay (Tox21).

Experiment [1] is described as follows: qHTS RealTime-Glo MT Cell Viability Assay in HEK293 cells - 32 hour (AID 1224868). Also: top concentration of the series differs between compounds; nearly all actives have a fitted effect of over 50% in size. In a few lines: (§1)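 Homogeneous bioluminescent viability format in HEK293 cells (600 cells/well). Following 5 h at 37 C/5% CO2, 23 nL compound was pintooled; the signal was measured repeatedly during 40 h incubation.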
The nature of experiment [2]: A CellTox Green Cytotoxicity Assay to monitor cytotoxicity in HEK293 cells - 0 hour (AID 1224869). Also: nearly all actives have a fitted effect of over 50% in size. In a few lines:
(§2)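 Nonlytic real-time cytotoxicity: HEK293 + CellTox Green reagent plated, 5 h preincubation, pintool compound addition (23 nL in DMSO), 37 C for 40 h, fluorescence measured at successive time points.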

The nature of experiment [3]: qHTS RealTime-Glo MT Cell Viability Assay in HepG2 cells - 40 hour (AID 1224870). Also: nearly all actives have a fitted effect of over 50% in size. In a few lines: (§3)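 HepG2 cells (600/well) mixed with RealTime-Glo MT reagent, settled 5 h at 37 C/5% CO2 before compound addition. Nonlytic NanoLuc luminescence from viable-cell prosubstrate reduction read repeatedly during 40 h treatment at 37 C.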
Experiment [4] can be described thus: A CellTox Green Cytotoxicity Assay to monitor cytotoxicity in HEK293 cells - 40 hour (AID 1224871). Also: nearly all actives have a fitted effect of over 45% in size. In a few lines: as §2
Experiment [5] is described as follows: qHTS RealTime-Glo MT Cell Viability Assay in HEK293 cells - 16 hour (AID 1224872). Also: top concentration of the series differs between compounds; nearly all actives have a fitted effect of over 50% in size. In a few lines:
as §1
On the technique in general: qHTS replaces the single test concentration by a dilution series.

A short description of experiment [6]: qHTS RealTime-Glo MT Cell Viability Assay in HepG2 cells - 8 hour (AID 1224873). Also: nearly all actives have a fitted effect of over 55% in size. In a few lines: as §3
Experiment [7] can be described thus: qHTS RealTime-Glo MT Cell Viability Assay in HEK293 cells - 40 hour (AID 1224874). Also: nearly all actives have a fitted effect of over 50% in size. The note with it: RealTime-Glo luminescence, stronger effect = lower value. In a few lines:
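Cells were seeded together with NanoLuc luciferase and a prosubstrate that viable cells reduce to a luciferase substrate. After a 5 h incubation at 37 C/5% CO2, compounds were added and luminescence was measured repeatedly during 40 h of treatment.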

Experiment [8] can be described thus: A CellTox Green Cytotoxicity Assay to monitor cytotoxicity in HEK293 cells - 24 hour (AID 1224875). Also: series mostly up to about 77 µM; nearly all actives have a fitted effect of over 45% in size. In a few lines:
as §2

The nature of experiment [9]: A CellTox Green Cytotoxicity Assay to monitor cytotoxicity in HepG2 cells - 16 hour (AID 1224876). Also: nearly all actives have a fitted effect of over 45% in size. Also: potency is read from the fitted curve at half-maximal effect. In a few lines:
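Read-out is fluorescence of a cyanine dye excluded from live cells that stains DNA of dead HepG2 cells, with signal proportional to cytotoxicity. Plates were read at 0, 8, 16, 24, 32 and 40 h after compound addition.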

Experiment [10] can be described thus: qHTS RealTime-Glo MT Cell Viability Assay in HepG2 cells - 32 hour (AID 1224877). Also: nearly all actives have a fitted effect of over 55% in size. In a few lines:
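Cell number in HepG2 cultures estimated from NanoLuc luminescence generated by metabolic reduction of a prosubstrate by living cells. The homogeneous, nonlytic format allowed repeated reads at 0, 8, 16, 24, 32 and 40 h of compound exposure.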
% is scaled to controls: 0 for no effect and ±100 for the full control effect.

As for `c1cc2ccc3ccc4ccc5cccc6c(c1)c2c3c4c56`, the results for the activity change, negative = cytotoxic in experiment [1] and in experiment [3] were 0.861% [at 2.72 µM] and -2.6% [at 2.72 µM], respectively. The cytotoxicity in experiment [2] was -4.63% [at 2.72 µM]. The values for the cytotoxicity increase in experiment [4] and in [9] were -13.8% [at 2.72 µM] and -15.3% [at 2.72 µM], respectively. The activity change, negative = cytotoxicity in experiment [5] is -0.658% [at 2.72 µM]. Besides, the viability change, negative = cytotoxic in experiment [6] is 0.803% [at 2.72 µM]. For the same compound, the max response in experiment [7] is 1.82%. In experiment [8], the activity change is -12.1% [at 2.72 µM, stronger effect = higher value].
With `BrCCOc1ccccc1`, the call in experiment [1], in experiment [2], in experiment [3], in experiment [5], in [6] and in [10] was inactive. For the same compound, the Potency result in experiment [4], in experiment [8] and in experiment [9] was “inactive” each time. For the same compound, in experiment [7], the max response is -4.49%.
In the case of `N#Cc1cc(NC(=O)C(=O)O)c(Cl)c(NC(=O)C(=O)O)c1`, the call in [1], in experiment [2], in [3], in [5] and in experiment [6] was inactive. Also, the Potency entry in experiment [4], in [8] and in [9] was “inactive” throughout. Besides, the max response in [7] is -0.333%.
In the case of `CC(C)C(C)C`, the outcome in experiment [1], in experiment [2], in experiment [3], in experiment [5] and in experiment [6] was inactive. Besides, the Potency entry in [4], in [8] and in experiment [9] was “inactive” in each case. Besides, the max response in [7] was 5.69%.
Turning to `CC(=O)O[C@@H]1CC2C3CCc4cc(OC(=O)c5ccccc5)ccc4C3CCC2(C)[C@H]1OC(C)=O` (some centres not stated), the compound was classed as inactive in [1], in [2], in experiment [3], in experiment [5], in [6] and in experiment [10]. The Potency result in experiment [4], in experiment [8] and in [9] was “inactive” each time. Besides, the max response in experiment [7] is 0.184%.
As for `CCCc1ccc(O)c(OC)c1`, the result in experiment [1], in [2], in experiment [3], in experiment [5], in [6] and in experiment [10] was inactive. Besides, the Potency entry in [4], in experiment [8] and in experiment [9] was “inactive” throughout. Besides, the max response in [7] is 6.36%.
With `CCOCCOCCOC(C)=O`, the outcome in experiment [1], in experiment [2], in experiment [3], in experiment [5], in [6] and in experiment [10] was inactive. The Potency entry in experiment [4], in [8] and in [9] was “inactive” each time. Further, in [7], the max response was 7.47%.
For the compound `Cc1ccc2ccccc2n1`, the call in experiment [1], in experiment [2], in [3], in experiment [5], in [6] and in experiment [10] was inactive. Moreover, the Potency result in experiment [4] and in experiment [8] was “inactive” each time. In experiment [7], the max response was 18.8%. Also, the Potency in experiment [9] is 138 nM (active).
As to `C[n+]1ccccc1/C=N/O`, the result in experiment [1], in experiment [2], in [3], in experiment [5], in experiment [6] and in [10] was inactive. The Potency result in experiment [4], in experiment [8] and in experiment [9] was “inactive” in each case. The max response in experiment [7] is 0.0286%.
Regarding `C=CCCCCCCCCOC(C)=O`, the compound was classed as inactive in experiment [1], in experiment [2], in experiment [3], in experiment [5], in experiment [6] and in experiment [10]. Besides, the Potency entry in [4], in [8] and in experiment [9] was “inactive” each time. The max response in experiment [7] was 0.238%.
With `N#Cc1ccccc1C#N`, the compound was called inactive in experiment [1], in experiment [2], in [3], in experiment [5], in [6] and in experiment [10]. Besides, the Potency entry in [4], in experiment [8] and in [9] was “inactive” throughout. Besides, in experiment [7], the max response was 4.47%.
Take `CC(=O)OC1CCC(C(C)(C)C)CC1` (configuration not stated): the outcome in experiment [1], in [2], in experiment [3], in experiment [5], in [6] and in experiment [10] was inactive. Besides, the Potency entry in [4], in experiment [8] and in [9] was “inactive” in each case. Moreover, the max response in [7] is 0.815%.
On to `O=Cc1ccc(C(=O)O)cc1`, for which the outcome in [1], in experiment [2], in [3], in experiment [5], in experiment [6] and in experiment [10] was inactive. Besides, the Potency entry in experiment [4], in [8] and in experiment [9] was “inactive” throughout. In addition, in experiment [7], the max response is 0.978%.
In the case of `Cc1cc(=O)oc2cc(O[C@@H]3SC[C@@H](O)[C@H](O)[C@H]3O)ccc12`, the outcome in [1], in experiment [2], in [3], in experiment [5], in experiment [6] and in experiment [10] was inactive. For the same compound, the Potency result in experiment [4], in experiment [8] and in experiment [9] was “inactive” in each case. Also, the max response in experiment [7] is -5.1%.
For `COCc1nnc(-c2ccc[n+]([O-])c2)n1-c1c(Cl)c(Cl)cc2[nH]c(=O)c(=O)[nH]c12`, the call in experiment [1], in [2], in [3], in experiment [5] and in [6] was inactive. Besides, the Potency entry in [4], in experiment [8] and in experiment [9] was “inactive” each time. Further, in experiment [7], the max response was -6.51%.
On to `Cc1cc(N)no1`, for which the outcome in [1], in experiment [2], in experiment [3], in experiment [5], in [6] and in experiment [10] was inactive. Besides, the Potency result in experiment [4], in [8] and in [9] was “inactive” each time. For the same compound, the max response in [7] is 13.5%.
As for `CCCCCCCCC1CO1` (configuration not stated), the outcome in [1], in [2], in experiment [3], in [5] and in experiment [6] was inactive. Moreover, the Potency entry in experiment [4], in experiment [8] and in [9] was “inactive” in each case. Besides, the max response in experiment [7] is -0.591%.
Regarding `O=Cc1ccccc1S(=O)(=O)O`, the compound was classed as inactive in experiment [1], in experiment [2], in [3], in experiment [5], in experiment [6] and in experiment [10]. Moreover, the Potency entry in experiment [4], in experiment [8] and in experiment [9] was “inactive” each time. Moreover, the max response in experiment [7] was 7.86%.
For `CCCCCCCCCCCCCCCC(=O)OC`, the activity change, negative = cytotoxic in [1] is -0.272% [at 15.8 µM]; in [3], 16.9% [at 15.8 µM]; in [10] it was 6.89% [at 15.8 µM]. In addition, the cytotoxicity in experiment [2] was -0.154% [at 15.8 µM]. Also, the cytotoxicity increase in experiment [4] is -6.02% [at 15.8 µM]; in experiment [9] it was -17.1% [at 15.8 µM]. In experiment [5], the activity change, negative = cytotoxicity is -4.38% [at 15.8 µM]. Moreover, the viability change, negative = cytotoxic in [6] is -11% [at 15.8 µM]. In experiment [7], the max response was -0.62%. Also, in [8], the activity change was -1.12% [at 15.8 µM, stronger effect = higher value].
In the case of `CC(=O)Nc1ccc(OCCOCCOc2ccc(NC(C)=O)cc2)cc1`, the result in experiment [1], in experiment [2], in experiment [3], in experiment [5] and in experiment [6] was inactive. Also, the Potency entry in experiment [4], in experiment [8] and in experiment [9] was “inactive” in each case. The max response in [7] was -1.67%.
With `Cc1cccc(N)n1`, the compound was called inactive in experiment [1], in experiment [2], in experiment [3], in [5] and in experiment [6]. The Potency result in experiment [4], in experiment [8] and in experiment [9] was “inactive” in each case. Also, the max response in [7] was -4.06%.
On to `CC(=O)OCC(=O)[C@@]1(O)CC[C@H]2[C@@H]3CCC4=CC(=O)C=C[C@]4(C)[C@H]3[C@@H](O)C[C@@]21C`, for which the compound was classed as inactive in [1], in [2], in experiment [3], in [5], in experiment [6] and in experiment [10]. Besides, the Potency entry in experiment [4], in experiment [8] and in [9] was “inactive” throughout. For the same compound, the max response in experiment [7] is -2.13%.
Regarding `CCCC(=O)CC`, the result in experiment [1], in experiment [2], in [3], in [5] and in [6] was inactive. Further, the Potency result in experiment [4], in experiment [8] and in [9] was “inactive” in each case. In experiment [7], the max response was 11.6%.
